In test [1] the target is human Neurokinin, NK2 Receptor, TACR2 (gene 6865) (UniProt P21452). The experiment in a line: NVS_GPCR_hNK2: NovaScreen (NVS) G Protein-Coupled Receptor Assay for human Neurokinin, NK2 Receptor (AID 2283278).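 Also: actives reduce bound radioligand signal relative to DMSO baseline.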 The method, boiled down:
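Filter-based scintillation counting measured radioligand bound to receptor extracted from CHO cells, 4 hours after compound addition. Chemicals screened first at 25 uM in duplicate, with actives retested in concentration series relative to DMSO.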

In test [2] the target is Muscarinic acetylcholine receptor M1 (Homo sapiens) (UniProt P11229). As to the kind of experiment: NVS_GPCR_hM1: NovaScreen (NVS) G Protein-Coupled Receptor Assay for human Muscarinic, M1 Receptor (AID 2283270). The method, boiled down:
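Actives from a duplicate 25 uM single-point screen were retested in concentration series. Binding measured as displacement of a radioligand from CHO-derived receptor preparation, 1 h incubation, filtration and scintillation counting, analysed as signal loss against DMSO.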

Test [3] concerns the target Muscarinic acetylcholine receptor M3 (Homo sapiens) (UniProt P20309). The experiment in a line: NVS_GPCR_hM3: NovaScreen (NVS) G Protein-Coupled Receptor Assay for human Muscarinic, M3 Receptor (AID 2283272). The procedure, abridged:
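Radioligand displacement binding on human M3 receptor in CHO-derived membranes, 1 h incubation, filter-based scintillation counting. Primary screen in duplicate at 25 uM; actives followed up in concentration series; loss of signal versus DMSO.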

Test [4] concerns the target Muscarinic acetylcholine receptor M2 (Homo sapiens) (UniProt P08172). The experiment in a line: NVS_GPCR_hM2: NovaScreen (NVS) G Protein-Coupled Receptor Assay for human Muscarinic, M2 Receptor (AID 2283273). The procedure, abridged:
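Filter-based radiodetection read bound radioligand 1 h after dosing CHO-derived membrane protein. Single-concentration duplicates (25 uM) first, then concentration-response for actives; signal loss versus DMSO scored.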

Test [5] addresses human Muscarinic, M4 Receptor, CHRM4 (gene 1132) (UniProt P08173). As to the kind of experiment: NVS_GPCR_hM4: NovaScreen (NVS) G Protein-Coupled Receptor Assay for human Muscarinic, M4 Receptor (AID 2283274). The method, boiled down: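 Filter-based scintillation counting of radioligand bound to CHO-expressed human M4 preparations after 1 h; loss of signal fitted versus DMSO. Initial duplicate testing at 25 uM, concentration-response follow-up for actives.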

The target in test [6] is Muscarinic acetylcholine receptor M5 (Homo sapiens) (UniProt P08912). As to the kind of experiment: NVS_GPCR_hM5: NovaScreen (NVS) G Protein-Coupled Receptor Assay for human Muscarinic, M5 Receptor (AID 2283275). The method, boiled down:
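Chemicals passing a primary duplicate screen at 25 uM were run as singleton concentration series, maximum 50 uM. Displacement of a specific radioligand from CHO-extracted receptor was read by filter scintillation after 1 h, relative to DMSO.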

For test [7], the target named is human Neuropeptide Receptor Y1 (NPY1), NPY1R (gene 4886) (UniProt P25929). As to the kind of experiment: NVS_GPCR_hNPY1: NovaScreen (NVS) G Protein-Coupled Receptor Assay for human Neuropeptide Receptor Y1 (NPY1) (AID 2283276). The method, boiled down: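 Displacement of specific radioligand from NPY1 receptor of SK-N-MC origin, read by filtration and scintillation after 1 h. Compounds first tested at 25 uM in duplicate, then actives in concentration series; signal loss relative to DMSO.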

For test [8], the target named is Neuropeptide Y receptor type 2 (Homo sapiens) (UniProt P49146). The experiment in a line: NVS_GPCR_hNPY2: NovaScreen (NVS) G Protein-Coupled Receptor Assay for human Neuropeptide Receptor Y2 (NPY2) (AID 2283277). The method, boiled down:
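Chemicals were first tested in duplicate at 25 uM, then actives in singleton concentration series to 50 uM. Tracer binding to SK-N-MC-derived protein measured cell-free after 1 h via filter scintillation; signal loss relative to DMSO.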

Test [9] has as its target human Leukotriene B4 Receptor 1 (LTB4-BLT1), LTB4R (gene 1241) (UniProt Q15722). As to the kind of experiment: NVS_GPCR_hLTB4_BLT1: NovaScreen (NVS) G Protein-Coupled Receptor Assay for human Leukotriene B4 Receptor 1 (LTB4-BLT1) (AID 2283271). The method, boiled down: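 Cell-free human neutrophil receptor preparation, 1 h exposure, radioligand binding read by filter scintillation counting. Single 25 uM duplicate screen, then concentration series topping at 50 uM; binding loss scored against DMSO baseline.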

Test [10] addresses human Neurotensin Receptor (NTS), NTSR1 (gene 4923) (UniProt P30989). As to the kind of experiment: NVS_GPCR_hNTS: NovaScreen (NVS) G Protein-Coupled Receptor Assay for human Neurotensin Receptor (NTS) (AID 2283279). Here is the method: NVS_GPCR_hNTS is a biochemical, single-readout assay that uses extracted gene-proteins from CHO in a cell-free assay. Measurements were taken 1 hour after chemical dosing in a 96-well plate.NVS_GPCR_hNTS is one of one assay component(s) measured or calculated from the NVS_GPCR_hNTS assay. It is designed to make measurements of radioligand binding, a form of binding reporter, as detected with scintillation counting signals by Filter-based radiodetection technology.Data from the assay component NVS_GPCR_hNTS was analyzed into 1 assay endpoint. This assay endpoint, NVS_GPCR_hNTS, was analyzed in the positive analysis fitting direction relative to DMSO as the negative control and baseline of activity. […] Furthermore, this assay endpoint can be referred to as a primary readout, because the performed assay has only produced 1 assay endpoint. […]
Binding assays used specific radioligands (tritiated, iodinated) with non-radioactive competitive displacement ligands in agonist or antagonist protocols (as indicated) and various reference compounds and inhibitors to titrate specific binding to receptors and transporters. Most enzyme assays (CYPs, kinases, phosphatases, proteases, HDACs) used recombinant protein and specific substrates (fluorescence mostly, some colorimetric and radioactive) and inhibitors, followed by a biochemical separation of substrate and product. […]

Each structure is given as a SMILES string. Records with an inconclusive call do not appear. Calls of active or inactive are those of the source. The calls were made as follows: active = hit-call score of the fitted dose curve at least 0.9, where 1 is the maximum; inconclusive = response in the unintended direction; inactive = score below 0.9.

Sequence of Muscarinic acetylcholine receptor M2 (Homo sapiens) (P08172 whole entry, looked up): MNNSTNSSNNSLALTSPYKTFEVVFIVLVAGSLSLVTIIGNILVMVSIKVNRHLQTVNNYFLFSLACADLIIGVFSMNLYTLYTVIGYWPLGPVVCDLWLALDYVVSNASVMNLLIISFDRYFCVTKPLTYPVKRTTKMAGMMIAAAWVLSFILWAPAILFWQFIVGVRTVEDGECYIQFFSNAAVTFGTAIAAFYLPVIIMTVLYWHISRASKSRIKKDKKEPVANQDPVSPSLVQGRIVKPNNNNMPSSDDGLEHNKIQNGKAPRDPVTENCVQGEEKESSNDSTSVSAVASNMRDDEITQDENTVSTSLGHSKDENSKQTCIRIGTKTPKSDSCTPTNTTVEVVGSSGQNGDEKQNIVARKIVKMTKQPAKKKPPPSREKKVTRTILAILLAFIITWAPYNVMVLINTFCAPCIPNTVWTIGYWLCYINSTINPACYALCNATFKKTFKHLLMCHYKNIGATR
Sequence of Muscarinic acetylcholine receptor M5 (Homo sapiens) (P08912 whole entry, looked up): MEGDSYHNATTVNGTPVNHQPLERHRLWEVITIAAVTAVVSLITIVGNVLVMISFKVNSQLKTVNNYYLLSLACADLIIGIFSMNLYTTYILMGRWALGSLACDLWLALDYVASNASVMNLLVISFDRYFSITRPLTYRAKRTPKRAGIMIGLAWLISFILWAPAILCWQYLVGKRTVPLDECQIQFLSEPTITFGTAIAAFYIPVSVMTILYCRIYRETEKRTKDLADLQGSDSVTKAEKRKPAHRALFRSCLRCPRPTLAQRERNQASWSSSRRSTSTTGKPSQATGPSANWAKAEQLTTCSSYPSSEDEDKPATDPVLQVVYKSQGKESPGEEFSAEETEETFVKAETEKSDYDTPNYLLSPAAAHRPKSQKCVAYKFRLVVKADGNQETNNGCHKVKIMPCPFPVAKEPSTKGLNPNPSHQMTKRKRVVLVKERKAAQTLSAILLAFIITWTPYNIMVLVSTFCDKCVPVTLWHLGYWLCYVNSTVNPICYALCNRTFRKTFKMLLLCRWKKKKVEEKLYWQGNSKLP
Sequence of Muscarinic acetylcholine receptor M3 (Homo sapiens) (P20309 whole entry, looked up): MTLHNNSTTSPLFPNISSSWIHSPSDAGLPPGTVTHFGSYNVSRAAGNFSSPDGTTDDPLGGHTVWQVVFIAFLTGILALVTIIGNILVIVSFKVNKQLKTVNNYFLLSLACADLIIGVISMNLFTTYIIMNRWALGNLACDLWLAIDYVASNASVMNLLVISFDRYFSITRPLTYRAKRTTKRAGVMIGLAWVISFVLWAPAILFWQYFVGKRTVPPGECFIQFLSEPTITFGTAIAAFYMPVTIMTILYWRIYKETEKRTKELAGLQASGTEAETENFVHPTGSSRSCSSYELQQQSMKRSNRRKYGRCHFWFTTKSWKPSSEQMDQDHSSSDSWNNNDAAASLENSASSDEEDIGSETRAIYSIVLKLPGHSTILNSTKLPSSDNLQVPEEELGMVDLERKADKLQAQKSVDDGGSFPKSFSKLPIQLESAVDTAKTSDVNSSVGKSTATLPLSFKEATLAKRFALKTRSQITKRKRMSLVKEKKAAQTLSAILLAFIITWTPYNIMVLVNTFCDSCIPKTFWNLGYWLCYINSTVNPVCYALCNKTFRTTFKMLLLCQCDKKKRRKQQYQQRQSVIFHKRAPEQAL
Sequence of human Muscarinic, M4 Receptor, CHRM4 (gene 1132) (P08173 whole entry, looked up): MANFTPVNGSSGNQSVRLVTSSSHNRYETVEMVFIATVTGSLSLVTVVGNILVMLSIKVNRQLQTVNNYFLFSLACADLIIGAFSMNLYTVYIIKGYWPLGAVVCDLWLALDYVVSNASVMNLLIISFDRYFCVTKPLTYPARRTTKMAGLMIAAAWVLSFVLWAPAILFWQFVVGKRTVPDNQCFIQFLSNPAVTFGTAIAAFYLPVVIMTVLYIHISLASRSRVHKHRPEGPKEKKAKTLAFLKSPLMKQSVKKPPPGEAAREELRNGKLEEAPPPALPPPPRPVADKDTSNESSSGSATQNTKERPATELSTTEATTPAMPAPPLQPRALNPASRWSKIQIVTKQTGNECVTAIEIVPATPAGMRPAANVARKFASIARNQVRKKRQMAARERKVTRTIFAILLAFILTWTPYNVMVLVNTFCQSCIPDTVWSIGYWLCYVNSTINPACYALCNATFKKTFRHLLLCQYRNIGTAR
Sequence of human Leukotriene B4 Receptor 1 (LTB4-BLT1), LTB4R (gene 1241) (Q15722 whole entry, looked up): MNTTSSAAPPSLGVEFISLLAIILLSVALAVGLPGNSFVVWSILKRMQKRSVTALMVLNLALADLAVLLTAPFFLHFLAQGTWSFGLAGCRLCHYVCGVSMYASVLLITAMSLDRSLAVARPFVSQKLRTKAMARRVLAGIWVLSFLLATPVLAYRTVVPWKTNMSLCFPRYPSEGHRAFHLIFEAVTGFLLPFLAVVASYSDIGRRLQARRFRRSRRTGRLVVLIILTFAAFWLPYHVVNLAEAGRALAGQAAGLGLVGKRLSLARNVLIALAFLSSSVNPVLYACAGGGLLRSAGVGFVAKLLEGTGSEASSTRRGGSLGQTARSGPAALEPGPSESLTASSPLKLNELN
Sequence of Muscarinic acetylcholine receptor M1 (Homo sapiens) (P11229 whole entry, looked up): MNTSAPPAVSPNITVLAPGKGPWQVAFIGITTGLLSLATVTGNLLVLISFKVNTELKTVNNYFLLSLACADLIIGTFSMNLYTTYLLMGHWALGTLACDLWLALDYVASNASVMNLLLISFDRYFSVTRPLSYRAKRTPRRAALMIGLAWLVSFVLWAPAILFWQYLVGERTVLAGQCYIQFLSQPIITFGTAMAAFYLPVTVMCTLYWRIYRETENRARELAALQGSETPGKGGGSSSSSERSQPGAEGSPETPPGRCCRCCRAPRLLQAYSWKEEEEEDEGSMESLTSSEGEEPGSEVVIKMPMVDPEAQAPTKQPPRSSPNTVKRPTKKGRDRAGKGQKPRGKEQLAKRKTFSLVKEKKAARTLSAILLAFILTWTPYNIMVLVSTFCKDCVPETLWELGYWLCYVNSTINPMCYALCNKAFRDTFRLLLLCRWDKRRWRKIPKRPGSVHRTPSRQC
Sequence of human Neurokinin, NK2 Receptor, TACR2 (gene 6865) (P21452 whole entry, looked up): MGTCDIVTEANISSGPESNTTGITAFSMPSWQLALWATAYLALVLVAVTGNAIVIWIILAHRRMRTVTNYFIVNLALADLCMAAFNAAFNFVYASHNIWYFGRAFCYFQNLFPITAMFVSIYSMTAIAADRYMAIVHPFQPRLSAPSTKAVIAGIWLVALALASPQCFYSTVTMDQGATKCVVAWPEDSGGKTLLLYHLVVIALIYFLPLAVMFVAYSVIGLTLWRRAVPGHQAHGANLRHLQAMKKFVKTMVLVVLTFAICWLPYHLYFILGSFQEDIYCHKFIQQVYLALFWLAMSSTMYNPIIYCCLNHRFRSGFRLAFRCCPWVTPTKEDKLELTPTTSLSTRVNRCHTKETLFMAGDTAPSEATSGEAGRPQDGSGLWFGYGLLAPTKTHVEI
Sequence of human Neuropeptide Receptor Y1 (NPY1), NPY1R (gene 4886) (P25929 whole entry, looked up): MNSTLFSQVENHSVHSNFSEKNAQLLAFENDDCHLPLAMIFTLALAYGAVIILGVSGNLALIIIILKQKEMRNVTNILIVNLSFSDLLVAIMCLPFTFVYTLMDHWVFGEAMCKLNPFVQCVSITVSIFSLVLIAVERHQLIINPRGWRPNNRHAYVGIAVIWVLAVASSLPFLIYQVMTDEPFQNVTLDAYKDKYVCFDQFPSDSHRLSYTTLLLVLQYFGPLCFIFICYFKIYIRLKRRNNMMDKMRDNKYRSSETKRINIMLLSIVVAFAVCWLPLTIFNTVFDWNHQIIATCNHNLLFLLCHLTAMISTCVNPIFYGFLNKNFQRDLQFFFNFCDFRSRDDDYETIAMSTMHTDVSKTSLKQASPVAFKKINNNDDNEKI
Sequence of Neuropeptide Y receptor type 2 (Homo sapiens) (P49146 whole entry, looked up): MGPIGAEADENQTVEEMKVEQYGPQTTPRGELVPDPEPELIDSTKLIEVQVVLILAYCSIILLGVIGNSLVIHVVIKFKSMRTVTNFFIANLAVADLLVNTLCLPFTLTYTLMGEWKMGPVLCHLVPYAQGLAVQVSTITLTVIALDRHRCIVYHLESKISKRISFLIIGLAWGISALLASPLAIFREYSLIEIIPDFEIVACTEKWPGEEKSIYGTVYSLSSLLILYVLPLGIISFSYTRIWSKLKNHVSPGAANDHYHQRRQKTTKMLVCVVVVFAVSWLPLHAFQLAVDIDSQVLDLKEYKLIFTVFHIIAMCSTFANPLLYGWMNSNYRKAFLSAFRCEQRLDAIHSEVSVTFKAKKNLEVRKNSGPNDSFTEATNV
Sequence of human Neurotensin Receptor (NTS), NTSR1 (gene 4923) (P30989 whole entry, looked up): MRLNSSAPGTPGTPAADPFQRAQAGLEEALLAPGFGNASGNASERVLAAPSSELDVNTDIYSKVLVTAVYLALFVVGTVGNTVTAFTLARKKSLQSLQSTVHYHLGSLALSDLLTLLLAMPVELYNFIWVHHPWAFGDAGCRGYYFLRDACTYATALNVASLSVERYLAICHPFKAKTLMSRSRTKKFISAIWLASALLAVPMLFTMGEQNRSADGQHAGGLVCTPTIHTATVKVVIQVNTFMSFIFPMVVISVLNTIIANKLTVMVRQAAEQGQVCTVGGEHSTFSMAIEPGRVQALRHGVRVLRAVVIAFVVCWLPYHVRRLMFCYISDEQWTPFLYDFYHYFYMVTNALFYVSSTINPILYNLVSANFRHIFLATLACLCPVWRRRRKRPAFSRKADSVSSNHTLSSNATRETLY

`COP(=S)(OC)Oc1ccc(S(=O)(=O)N(C)C)cc1`: the molecule was classed as inactive in test [1].
Take `Nc1ncc([N+](=O)[O-])s1`: the result in [1] was inactive.
Take `C=C(C)C(=O)[O][Sn]([CH2]CCC)([CH2]CCC)[CH2]CCC`: the AC50 – broadly, the concentration at which the activity in the assay is half-maximal – in test [2] was 1900 nM (active); in test [3], 2670 nM (active); in test [4], 5320 nM (active); in test [5], 19100 nM (active); in [6], 1230 nM (active); in test [7], 1140 nM (active). Moreover, the half-maximal activity concentration (AC50) is 14800 nM (active) in [8] and 977 nM (active) in test [1].
For the molecule `O=C(Nc1ccc2[nH]ccc2c1)c1cc2cc(F)ccc2n1Cc1cccc(F)c1`, the molecule was classed as inactive in test [6].
Consider `COP(=S)(OC)Oc1cc(Cl)c(Cl)cc1Cl`, for which the molecule was called inactive in test [1].
Consider `O=C(O)C(F)(F)C(F)(F)C(F)(F)C(F)(F)C(F)(F)C(F)(F)C(F)(F)C(F)(F)C(F)(F)C(F)(F)F`, for which, in [9], the AC50 was 33400 nM (active).
As to `CC(=O)[O][Hg][c]1ccccc1`, the AC50 in test [2] was 1390 nM (active); in [9] it was 21000 nM (active); in test [3] it was 562 nM (active); in test [4], 909 nM (active); in test [5], 770 nM (active); in [6], 591 nM (active). For the same molecule, the AC50 in [7] was 510 nM (active); in test [8], 8480 nM (active); in test [1], 520 nM (active).
For `O=C1C2(Cl)C3(Cl)C4(Cl)C(Cl)(Cl)C5(Cl)C3(Cl)C1(Cl)C5(Cl)C24Cl` (stereo unspecified), the result in test [3], in test [4] and in test [5] was inactive.
As for `CCC(=O)C(CC(C)N(C)C)(c1ccccc1)c1ccccc1` (stereo unspecified), the AC50 is 6920 nM (active) in test [2]; 10700 nM (active) in test [3]; 9960 nM (active) in test [4]; 8300 nM (active) in test [5]; 4570 nM (active) in test [6].
As to `CC12CC1(C)C(=O)N(c1cc(Cl)cc(Cl)c1)C2=O` (stereo unspecified), in test [1], the call was inactive.
Turning to `CC(C)(C)c1cc(O)ccc1O`, in test [9], the molecule was classed as inactive. For the same molecule, the half-maximal activity concentration (AC50) in [1] is 16300 nM (active).
On to `Nc1cccc2ccccc12`, for which the concentration at half-maximal activity (AC50) in test [1] was 4280 nM (active).
As for `CC(C)(C)CC(C)(C)c1ccc(O)cc1`, the call in [2] and in test [4] was inactive. The AC50 in [1] is 25000 nM (active).
`CCN1CCC2(CC1)COc1cc3c(cc12)N(C(=O)c1ccc(-c2ccc(-c4nnc(C)o4)cc2C)cc1)CC3`: the AC50 was 646 nM (active) in test [2]; 676 nM (active) in [3]; 1320 nM (active) in [4]; 1900 nM (active) in [5]; 2030 nM (active) in test [6].
For the molecule `COP(=S)(OC)Oc1ccc(Sc2ccc(OP(=S)(OC)OC)cc2)cc1`, the molecule was called inactive in test [1].
In the case of `Oc1cccc2cccnc12`, the molecule was called inactive in [7] and in [10]. Besides, the AC50 in test [1] is 4960 nM (active).

(Values after PubChem BioAssay (EPA / NIEHS).)
